This is a sample that favours compounds with a hit; in the whole collection about 8.1% have one here.
SW480 rereplic: DNA re-replication induction in SW480 cells; SW480 DNA re-replication, Hoechst DNA content imaging, 48 h; Potency, µM (titrated, usually from 46.1 µM), without a hit: at the top dose re-replication activation, most hits filed as activators; 340,000 tested, 1.8% active; AID 624297; further: % of control where 0% means no effect; nearly all actives have a fitted effect of over 55% in size
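SW480 cells exposed to compounds for 48 hr at 37 C, 5% CO2, then Hoechst-stained 40 min. Nuclear DNA content imaged by fluorescence scanning (405 nm excitation, 500-530 nm emission); re-replication scored as increased high-intensity nuclei.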
KB-3-1 cytotox: kills parental KB-3-1 adenocarcinoma cells; 400,000 tested, 1.4% active; KB-3-1 viability, CellTiter-Glo ATP luminescence, 72 h; Potency, µM (highest dose often 46.1 µM), most hits filed as cytotoxic; further: on the % scale 0 is the no-effect control and ±100 the full control effect; nearly all actives have a fitted effect of over 60% in size
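KB-3-1 cells, DMEM (no phenol red) + 10% FBS; compound by pin transfer, 72 h, 37 °C. Readout: CellTiter-Glo luminescence after 10 min. Data normalized, curve-fitted.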
KB-V1 MDR tox: KB-V1 MDR subline cytotoxicity; KB-V1 MDR cells viability, CellTiter-Glo, 72 h; Potency, µM (highest dose often 46.1 µM), actives largely listed as cytotoxic; 400,000 tested, 3.4% active; AID 1347076; further: on the % scale 0 is the no-effect control and ±100 the full control effect; nearly all actives have a fitted effect of over 60% in size
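Following 72 h at 37 degrees C with compound, KB-V1 cell viability was read by CellTiter-Glo luminescence, medium being phenol-red-free DMEM plus 10% FBS; concentration-response parameters came from normalized, curve-fitted qHTS data.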
ELG1 DNA repair: ELG1-dependent DNA repair inhibition. HEK293T ELG1-luciferase reporter, luminescence, 16 h; DNA damage induced by 5-fluorouridine. Potency, µM (doses to about 46.1 µM), without a hit: at the top dose activity change, negative = inhibition, most hits filed as inhibitors. 330,000 tested, 2.3% active; further: on the % scale 0 is the no-effect control and ±100 the full control effect; nearly all actives have a fitted effect of over 55% in size
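Cells (2,000 per well) received 5-fluorouridine plus test compound or DMSO and were incubated 16 hr at 37 °C, 5% CO2. Luciferase activity was read by luminescence 30 min after ONE-Glo addition; signal suppression marked inhibition of damage-induced ELG1 function.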
MCF10A rereplic: DNA re-replication induction in MCF 10a cells | Potency, µM (doses to about 46.1 µM), inactives show at the top dose activity, positive = re-replication, most hits filed as activators | MCF 10A DNA re-replication, Hoechst nuclear intensity, 48 h | 350,000 tested, 2.9% active; further: % of control where 0% means no effect; nearly all actives have a fitted effect of over 50% in size
* hit, by the source's call; i = inactive; ? = inconclusive; . = no result given; [ ] = another dose, or the depositor's remark. The call rests on the fitted dose curve; in most records, active means well fitted curve in the direction sought with a large enough effect; inconclusive means small, poorly fitted or top-dose-only effect, or another doubt; inactive means no such curve, though single readings can be large; an effect the other way counts as inactive or inconclusive. Potency means the concentration at half of the fitted maximal effect.

SMILES	SW480 rereplic	KB-3-1 cytotox	KB-V1 MDR tox	ELG1 DNA repair	MCF10A rereplic
Cc1ccc2nc(-c3ccc(NC(=S)NC(=O)C(C)C)cc3)sc2c1	3%	i	i	?	2%
COc1ccc(C)cc1Nc1n[n+](-c2ccccc2)c(-c2c(OC)ccc3ccccc23)s1	1%[9.22 µM]	18µM*	?	-28%	?
O=C(c1ccc(COc2ccc(Cl)cc2)o1)N1N=C(C(F)F)CC1(O)C(F)F (configuration not stated)	9%	?	i	?	?
COc1ccc(OCCn2cnc3ccccc32)cc1	6%	i	i	-6%	8%
CSc1nc2cc(S(=O)(=O)N3CCOCC3)ccc2s1	-9%	?	i	15%	-4%
CC(=O)c1cccc(N(CC(=O)NC2CCCC2)C(=O)c2csnn2)c1	-15%	i	i	-6%	-18%
Cc1cc(C)c(NC(=O)CN2C(=O)NC3(CCCCC3)C2=O)c(Cl)c1	-4%	i	i	-9%	2%
CC(C)CNC(=O)C1(C)CCCCCN1C(=O)c1cc2ccccc2s1 (configuration not stated)	.	i	i	.	.
CC(C)C(=O)Nc1nc2cc3c(cc2s1)OCCO3	5%	i	i	?	15%
COc1ccc(NC(=O)c2ccc3c(=O)n(-c4ccc(OC)cc4OC)c(=S)[nH]c3c2)c(OC)c1	-1%	i	?	?	-1%
CC(C)OC(=O)c1cccc(NC(=O)c2ccccc2)c1	6%	i	12µM*	?	?
O=c1oc2ccccc2cc1-c1csc(NN=C2CCCCC2)n1	7%	i	i	?	16%
CC(C)(C)c1ccc(OCc2ccc(C(=O)Nc3cccnc3)o2)cc1	?	?	?	?	23µM*
Cc1ccc2[nH]c3c(N4CCCCCC4)ncnc3c2c1	.	.	.	10µM*	.
Cc1cccc(/C=C/C(=O)c2ccc([N+](=O)[O-])o2)c1	?	?	i	?	12µM*
Cc1cc(C(=O)Nc2nc3ccc(Cl)cc3s2)nn1C	6.5µM*	i	?	?	0%
O=C(Nc1ccc(N2CCCCC2)c(Cl)c1)c1ccc2c(c1)OCCO2	-2%[9.22 µM]	16µM*	?	-27%	?
O=C(Nc1ccc(NC(=O)c2ccccc2Cl)nc1)c1ccco1	3%	i	?	?	8%
Cc1ccc(CS(=O)(=O)c2ncc(Cl)c(C(=O)Nc3ccc(OC(F)F)cc3)n2)cc1	?	23µM*	18µM*	?	7.3µM*
O=[N+]([O-])c1ccc(Nc2cccc(F)c2)nc1	-2%	i	i	3%	0.73µM*
CC(=O)Nc1ccc(-c2ccnc3c2CC(C(=O)NCc2cccc(Cl)c2)O3)cc1 (configuration not stated)	.	3.3µM*	?	.	.
CC1CCN(c2ccc(NC(=O)c3ccc([N+](=O)[O-])o3)cc2)CC1	9.2µM*	5.2µM*	10µM*	?	3.3µM*
O=C(Nc1cccnc1)c1ccc(COc2ccccc2Br)o1	?	16µM*	?	?	21µM*
COC(=O)[C@]1(C)N[C@H](CN(C)S(=O)(=O)c2ccc(OC(F)(F)F)cc2)[C@@H]2C(=O)N(C)C(=O)[C@@H]21	-19%	i	i	0%	?
CCc1ccc(NC(=O)C2CCN(S(=O)(=O)c3ccc4c(c3)CC(C)N4C(C)=O)CC2)cc1 (configuration not stated)	-9%	?	i	7.3µM*	9%
O=c1[nH]c(=S)[nH]c2c1C(c1ccc(F)cc1)OC(CCc1ccccc1)C2 (configuration not stated)	.	i	?	.	.
CN1CCc2ccc(NC(=O)c3ccc(C(F)(F)F)cc3)cc2C1	-2%	?	i	?	?
CNS(=O)(=O)c1cccc(C(=O)OCc2cc(Cl)cc3c2OCOC3)c1	15%	i	18µM*	?	?
O=C(CNC(=O)c1ccc2c(c1)OCO2)N/N=C/c1cc(Br)ccc1O	4.1µM*	?	i	-26%	7%
